Test results taken from PubChem BioAssay AID743279 (National Center for Advancing Translational Sciences (NCATS), 2014).
Hit rate of the full screen: of about 360,000 compounds, about 17,000 (4.7%) were called active. Not shown: some 5% with an inconclusive outcome. Rule as the data show it: active = activity change below about -50%; inconclusive = mostly about -30% to -49%; inactive = weaker than that. What follows is part of a selection rich in actives, with near analogues and random picks from the rest.

assay: qHTS for Inhibitors of Inflammasome Signaling: IL-1-beta AlphaLISA Primary Screen; details: THP-1 LPS/ATP IL-1B secretion, 16 h; at 57.5 µM, stronger effect = lower value
Method in brief: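 Secreted IL-1B measured by AlphaLISA bead assay after 16 h compound exposure of THP-1 cells; compounds (final up to 57.5 uM) added 1 h before LPS (250 ng/mL) and ATP (1.25 mM) stimulation; lower signal means less secretion.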
% is scaled to controls: 0 for no effect and ±100 for the full control effect.

SMILES	activity change
O=C1C(Sc2cccc(F)c2)=C[C@@]2(O)CC[C@@H](O)[C@]1(Sc1cccc(F)c1)[C@H]2O	8.29% (inactive)
CC1(C(=O)NCc2cccc3ccccc23)CCN1Cc1ccc(-c2ccccc2)o1 (centres undefined)	-22.3% (inactive)
CC(=O)Nc1ccc(C=Cc2ccc([N+](=O)[O-])cc2)cc1	-18.6% (inactive)
c1ccc(CN2CCC(N=C3NN=C(c4ccc5c(c4)OCCO5)CS3)CC2)cc1	-81.5% (active)
COc1cc(C(=O)NNC(=O)CN2C(=O)NC3(CCCC3)C2=O)cc(OC)c1OC	-7.47% (inactive)
CN1CCN(CCCNC(=O)c2ccc(/C=C3\Oc4ccccc4N(Cc4ccc(Cl)cc4)C3=O)cc2)CC1	-78% (active)
CC(=O)c1cc(CN2CCC(n3nccc3NC(=O)c3ccccc3Cl)CC2)cs1	-15.4% (inactive)
CC1CCN(c2ccc3c(c2)S(=O)(=O)c2cc(C(=O)O)ccc2C3=O)CC1	22% (inactive)
O=C(OCc1nnc(-c2ccccc2)o1)c1cc(=O)[nH]c2ccccc12	-11.8% (inactive)
COc1ccc(CCNc2cc(N3CCN(C(=O)c4ccccc4OC)CC3)ccc2[N+](=O)[O-])cc1OC	42.9% (inactive)
COc1ccc(-n2ncc3c2CC(C)(C)CC3NC(=O)CCc2c(C)noc2C)cc1 (centres undefined)	inactive
CC(O)CN(Cc1ccc(Cl)cc1)CC(C)O (centres undefined)	-2.11% (inactive)
O=C(Cn1cc(C(F)(F)F)ccc1=O)Nc1ccc2c(c1)OCCO2	-6.35% (inactive)
C=CCn1c2ccccc2c2nnc(SC(CC)C(=O)Nc3nc(C)c(C(=O)OCC)s3)nc21 (centres undefined)	-24.9% (inactive)
Cc1ccc(-n2c(SCC(=O)N3CCC(C(=O)O)CC3)nc3ccccc3c2=O)cc1C	6.5% (inactive)
Cc1oc(C)c(C(=O)NCCCC(=O)O)c1C(=O)NCCCC(=O)O	18.8% (inactive)
O=C(c1ccccc1)N1CCC(CC2CC(c3ccc(Cl)cc3)=NO2)(C(=O)NCC2CCCCC2)CC1 (centres undefined)	-55.1% (active)
O=C(Cc1ccc(Cl)cc1)NC1CCS(=O)(=O)C1 (centres undefined)	-6.66% (inactive)
O=C(O)c1cccc2c1C(=O)N(C1CCCC1)C2	-1.11% (inactive)
CNc1ccc(NC(C)=O)cc1[N+](=O)[O-]	-5% (inactive)

SMILES	activity change
CN/C(=C\[N+](=O)[O-])NCCSCc1csc(CN(C)C)n1	0.154% (inactive)
CCCc1ccc(-c2csc(NC(=O)Cc3cccs3)n2)cc1	8.64% (inactive)
COc1ccc(-c2nn(-c3ccccc3)cc2C(=O)Nc2nccs2)cc1OC	-52.5% (active)
CC(=O)O[C@]1(C(C)=O)CC[C@H]2[C@@H]3C=C(C)C4=CC(=O)CC[C@]4(C)[C@H]3CC[C@@]21C	-10.2% (inactive)
Cc1ccc(F)c(S(=O)(=O)NC(=O)C2(C)CCN2C(=O)CCc2cccs2)c1 (centres undefined)	0.428% (inactive)
S=C(NN=Cc1ccccn1)Nc1ccccn1	68.2% (inactive)
C/C(CC(=O)Nc1cccc(F)c1)=N\NC(=O)C(=O)NC1CCCCC1	-10.5% (inactive)
CC(=O)CSc1nc(CCc2ccccc2)c(C#N)c(=O)[nH]1	3.36% (inactive)
Cc1ccc2nc(SCC(=O)N3CC(C)OC(C)C3)nc(=O)n2c1 (centres undefined)	13.3% (inactive)
CC1CCCC(C)N1C(=O)COC(=O)c1ccccc1C(=O)c1ccccc1 (centres undefined)	-9.64% (inactive)
Cc1cc(N2CCN(c3ccc(F)cc3)CC2)n2ncnc2n1	-4.74% (inactive)
O=C(NCc1cccc(C(F)(F)F)c1)c1cccc(S(=O)(=O)N2CCN(Cc3ccccc3)CC2)c1	0% (inactive)
CN(C(=O)CN1C(=O)S/C(=C\c2ccccc2F)C1=O)C1CCS(=O)(=O)C1 (centres undefined)	-16.9% (inactive)
CC(=O)c1c(C)[nH]c(C(=O)COC(=O)c2cccs2)c1C	17.9% (inactive)
Cc1cccc(-n2ncc(Cl)c(Cl)c2=O)c1	-100% (active)
Cc1[nH]c2ccccc2c1C(=O)CSCC(=O)O	10.6% (inactive)
COc1ccc(C(=O)Nc2cccc(/C=C(/CCC(=O)O)c3nc4ccccc4s3)c2)cc1	51.8% (inactive)
C=CCn1c(SCC(=O)c2ccc(Br)cc2)nnc1C(C)NC(=O)Cc1ccc(OC)cc1 (centres undefined)	18.8% (inactive)
COc1ccc([C@H]2N[C@]3(CCCN(Cc4ccco4)C3=O)[C@H]3C(=O)N(C)C(=O)[C@@H]23)cc1	-4.35% (inactive)
COc1cccc(CN(C)C(=O)CC23CC4CC(CC(C4)C2)C3)c1OC	-55.8% (active)

SMILES	activity change
CN(C)c1cccc(NC(=O)c2ccc(-c3ccc(F)c(F)c3)c3ccoc23)c1	-82.3% (active)
COc1ccc(/C=C/C(=O)Nc2c(C)nn(C)c2C)cc1COc1ccc(Br)cc1	-24.2% (inactive)
CCc1nc2ccc(C(=O)Nc3cccc(OC)c3)cn2c1N(CCC(C)C)CCN(C)C	30.7% (inactive)
CCN(CC)CCOC(=O)c1ccc(NC(=O)CNC(=O)c2ccccc2)cc1	7.44% (inactive)
CC1(C)N=C(N)NC(Nc2ccc(Cl)cc2)=N1	-77.7% (active)
O=S(=O)(NCCc1ccccn1)c1cc(Cl)cc(Cl)c1O	0% (inactive)
Cc1cccc(CN2CCC(CNC(=O)Nc3ccc(F)c(Cl)c3)CC2)c1	-107% (active)
COc1ccc(-c2nn3c(-c4ccccc4)nnc3s2)cc1OC	-54.1% (active)
O=C(NCc1ccccc1)C1=C[C@@H](c2ccc(C(F)(F)F)cc2)C[C@@H](OCc2ccc(CO)cc2)O1	-53.9% (active)
O=C(NNC1=C(C(=O)C(F)(F)F)CCC1)c1ccncc1	28.1% (inactive)
COc1ccc(-c2ccc(CN3C(CC(C)C)C(=O)N(Cc4cn(CC5CCCCC5)nn4)CCS3(=O)=O)cc2)cn1 (centres undefined)	-12.3% (inactive)
CCCN(CCC)CC(O)COc1ccccc1C(=O)Nc1ccccc1 (centres undefined)	-6.43% (inactive)
O=c1oc(/C=C/c2ccccc2)nc2ccccc12	-0.257% (inactive)
O=C(c1ccc2c(c1)C(=O)N(c1ccc(Cl)cc1)C2=O)N1CCN(c2ccccn2)CC1	15.8% (inactive)
CCCC1C(c2ccccc2)C(C#N)(C#N)C2(C#N)CC1(N)NC2=O (centres undefined)	3.18% (inactive)
O=C(NC(Cc1ccccc1)C(=O)N1CCCC(C(F)(F)F)C1)c1ccccc1 (centres undefined)	1.82% (inactive)
CCC(C)CN1C(=O)CN(S(C)(=O)=O)CC1(C)C(=O)Nc1ccc2c(c1)OCCO2 (centres undefined)	-19.9% (inactive)
O=C(NCc1ccccc1)C1c2ccccc2OCC(=O)N1C1CC1 (centres undefined)	-1.49% (inactive)
CSc1ccc(CCNC(=O)CS(=O)(=O)Cc2nc(-c3ccccc3F)oc2C)cc1	9.85% (inactive)
